Measured values published in the supplement of paper PMC7411054.
Structures can show the parent of a compound that is named as a salt.

Key:
Test in all cases: phenotypically active (imaging signature differs from DMSO and reproducible) at any of 0.3-9 uM (binary (1 = active, 0 = inactive)); higher = active
Details in all cases: treatment time: 24 h
A549-ACTB-RAB5A = system: A549-ACTB-RAB5A
Method in brief: (§1)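 Phenotypic activity depended on meeting both a deviation and a reproducibility criterion. The fifteen gene-edited A549, HepG2 and WPMY1 reporter lines were treated at 0.3, 1, 3 or 9 µM for 24 h, four wells each, then imaged live with features normalised to solvent control wells. Deviation required ≥3 of 4 wells past the 95th percentile of control Euclidean distances, and reproducibility a median replicate Pearson correlation above the 95th percentile of non-replicates.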

A549-CANX-COX4 = system: A549-CANX-COX4
Method in brief: as §1

A549-GM130-SQSTM1 = system: A549-GM130-SQSTM1
Method in brief: as §1

A549-TP53BP1-CLTA = system: A549-TP53BP1-CLTA
Method in brief: as §1

A549-TUBA1B-RELA = system: A549-TUBA1B-RELA
Method in brief: as §1

HepG2-ACTB-RAB5A = system: HepG2-ACTB-RAB5A
Method in brief: as §1

HepG2-CANX-COX4 = system: HepG2-CANX-COX4
Method in brief: as §1

HepG2-GM130-SQSTM1 = system: HepG2-GM130-SQSTM1
Method in brief: as §1

HepG2-TP53BP1-CLTA = system: HepG2-TP53BP1-CLTA
Method in brief: as §1

HepG2-TUBA1B-RELA = system: HepG2-TUBA1B-RELA
Method in brief: as §1

WPMY1-ACTB-RAB5A = system: WPMY1-ACTB-RAB5A
Method in brief: as §1

WPMY1-CANX-COX4 = system: WPMY1-CANX-COX4
Method in brief: as §1

WPMY1-GM130-SQSTM1 = system: WPMY1-GM130-SQSTM1
Method in brief: as §1

WPMY1-TP53BP1-CLTA = system: WPMY1-TP53BP1-CLTA
Method in brief: as §1

WPMY1-TUBA1B-RELA = system: WPMY1-TUBA1B-RELA
Method in brief: as §1

Measured: phenotypically active

CC[N@@+]1(C)[C@@H]2CC[C@H]1C[C@@H](OC(=O)[C@]1(c3ccccc3)CC[C@H](C(=O)O[C@H]3C[C@H]4CC[C@@H](C3)[N@+]4(C)CC)c3ccccc31)C2 [beta- Belladonnine dichloroethylate]
inactive: A549-ACTB-RAB5A 0 | A549-CANX-COX4 0 | A549-GM130-SQSTM1 0 | A549-TP53BP1-CLTA 0 | A549-TUBA1B-RELA 0 | HepG2-ACTB-RAB5A 0 | HepG2-CANX-COX4 0 | HepG2-GM130-SQSTM1 0 | HepG2-TP53BP1-CLTA 0 | HepG2-TUBA1B-RELA 0 | WPMY1-ACTB-RAB5A 0 | WPMY1-CANX-COX4 0 | WPMY1-GM130-SQSTM1 0 | WPMY1-TP53BP1-CLTA 0 | WPMY1-TUBA1B-RELA 0

CCC[C@H](N[C@@H](C)C(=O)N1[C@H](C(=O)O)C[C@@H]2CCCC[C@@H]21)C(=O)OCC [perindopril]
inactive: A549-ACTB-RAB5A 0 | A549-CANX-COX4 0 | A549-GM130-SQSTM1 0 | A549-TP53BP1-CLTA 0 | A549-TUBA1B-RELA 0 | HepG2-ACTB-RAB5A 0 | HepG2-CANX-COX4 0 | HepG2-GM130-SQSTM1 0 | HepG2-TP53BP1-CLTA 0 | HepG2-TUBA1B-RELA 0 | WPMY1-ACTB-RAB5A 0 | WPMY1-CANX-COX4 0 | WPMY1-GM130-SQSTM1 0 | WPMY1-TP53BP1-CLTA 0 | WPMY1-TUBA1B-RELA 0

O=[N+]([O-])c1cc([N+](=O)[O-])c(/C=C/c2ccc(Cl)c(Cl)c2)cc1/C=C/c1ccc(Cl)c(Cl)c1
inactive: A549-ACTB-RAB5A 0 | A549-CANX-COX4 0 | A549-GM130-SQSTM1 0 | A549-TP53BP1-CLTA 0 | A549-TUBA1B-RELA 0 | HepG2-ACTB-RAB5A 0 | HepG2-CANX-COX4 0 | HepG2-GM130-SQSTM1 0 | HepG2-TP53BP1-CLTA 0 | HepG2-TUBA1B-RELA 0 | WPMY1-ACTB-RAB5A 0 | WPMY1-CANX-COX4 0 | WPMY1-GM130-SQSTM1 0 | WPMY1-TP53BP1-CLTA 0 | WPMY1-TUBA1B-RELA 0

CO/N=C/C1=CCCN(C)C1 [Milameline hydrochloride]
inactive: A549-ACTB-RAB5A 0 | A549-CANX-COX4 0 | A549-GM130-SQSTM1 0 | A549-TP53BP1-CLTA 0 | A549-TUBA1B-RELA 0 | HepG2-ACTB-RAB5A 0 | HepG2-CANX-COX4 0 | HepG2-GM130-SQSTM1 0 | HepG2-TP53BP1-CLTA 0 | HepG2-TUBA1B-RELA 0 | WPMY1-ACTB-RAB5A 0 | WPMY1-CANX-COX4 0 | WPMY1-GM130-SQSTM1 0 | WPMY1-TP53BP1-CLTA 0 | WPMY1-TUBA1B-RELA 0

C=C[C@H]1[C@H](O[C@@H]2O[C@H](CO)[C@@H](O)[C@H](O)[C@H]2O)OC=C2C(=O)NCC[C@H]21 [Bakankosine]
inactive: A549-ACTB-RAB5A 0 | A549-CANX-COX4 0 | A549-GM130-SQSTM1 0 | A549-TP53BP1-CLTA 0 | A549-TUBA1B-RELA 0 | HepG2-ACTB-RAB5A 0 | HepG2-CANX-COX4 0 | HepG2-GM130-SQSTM1 0 | HepG2-TP53BP1-CLTA 0 | HepG2-TUBA1B-RELA 0 | WPMY1-ACTB-RAB5A 0 | WPMY1-CANX-COX4 0 | WPMY1-GM130-SQSTM1 0 | WPMY1-TP53BP1-CLTA 0 | WPMY1-TUBA1B-RELA 0

CCCCCCC(=O)OC1CC(C)(C)NC(C)(C)C1 [TMPH hydrochloride]
inactive: A549-ACTB-RAB5A 0 | A549-CANX-COX4 0 | A549-GM130-SQSTM1 0 | A549-TP53BP1-CLTA 0 | A549-TUBA1B-RELA 0 | HepG2-ACTB-RAB5A 0 | HepG2-CANX-COX4 0 | HepG2-GM130-SQSTM1 0 | HepG2-TP53BP1-CLTA 0 | HepG2-TUBA1B-RELA 0 | WPMY1-ACTB-RAB5A 0 | WPMY1-CANX-COX4 0 | WPMY1-GM130-SQSTM1 0 | WPMY1-TP53BP1-CLTA 0 | WPMY1-TUBA1B-RELA 0

CC(C)c1ccc(NC(=O)Cn2cnc3c2c(=O)n(C)c(=O)n3C)cc1
inactive: A549-ACTB-RAB5A 0 | A549-CANX-COX4 0 | A549-GM130-SQSTM1 0 | A549-TP53BP1-CLTA 0 | A549-TUBA1B-RELA 0 | HepG2-ACTB-RAB5A 0 | HepG2-CANX-COX4 0 | HepG2-GM130-SQSTM1 0 | HepG2-TP53BP1-CLTA 0 | HepG2-TUBA1B-RELA 0 | WPMY1-ACTB-RAB5A 0 | WPMY1-CANX-COX4 0 | WPMY1-GM130-SQSTM1 0 | WPMY1-TP53BP1-CLTA 0 | WPMY1-TUBA1B-RELA 0

CC(=O)/N=c1/sc(S(N)(=O)=O)nn1C [methazolamide]
inactive: A549-ACTB-RAB5A 0 | A549-CANX-COX4 0 | A549-GM130-SQSTM1 0 | A549-TP53BP1-CLTA 0 | A549-TUBA1B-RELA 0 | HepG2-ACTB-RAB5A 0 | HepG2-CANX-COX4 0 | HepG2-GM130-SQSTM1 0 | HepG2-TP53BP1-CLTA 0 | HepG2-TUBA1B-RELA 0 | WPMY1-ACTB-RAB5A 0 | WPMY1-CANX-COX4 0 | WPMY1-GM130-SQSTM1 0 | WPMY1-TP53BP1-CLTA 0 | WPMY1-TUBA1B-RELA 0

Nc1cc(-c2ccncc2)c[nH]c1=O [amrinone]
inactive: A549-ACTB-RAB5A 0 | A549-CANX-COX4 0 | A549-GM130-SQSTM1 0 | A549-TP53BP1-CLTA 0 | A549-TUBA1B-RELA 0 | HepG2-ACTB-RAB5A 0 | HepG2-CANX-COX4 0 | HepG2-GM130-SQSTM1 0 | HepG2-TP53BP1-CLTA 0 | HepG2-TUBA1B-RELA 0 | WPMY1-ACTB-RAB5A 0 | WPMY1-CANX-COX4 0 | WPMY1-GM130-SQSTM1 0 | WPMY1-TP53BP1-CLTA 0 | WPMY1-TUBA1B-RELA 0

CC(=O)Nc1nnc(S(N)(=O)=O)s1 [acetazolamide]
inactive: A549-ACTB-RAB5A 0 | A549-CANX-COX4 0 | A549-GM130-SQSTM1 0 | A549-TP53BP1-CLTA 0 | A549-TUBA1B-RELA 0 | HepG2-ACTB-RAB5A 0 | HepG2-CANX-COX4 0 | HepG2-GM130-SQSTM1 0 | HepG2-TP53BP1-CLTA 0 | HepG2-TUBA1B-RELA 0 | WPMY1-ACTB-RAB5A 0 | WPMY1-CANX-COX4 0 | WPMY1-GM130-SQSTM1 0 | WPMY1-TP53BP1-CLTA 0 | WPMY1-TUBA1B-RELA 0

CN1CC[C@]23c4ccccc4N[C@H]1[C@]21CCN(C)[C@H]3Nc2ccccc21 [Calycanthine]
inactive: A549-ACTB-RAB5A 0 | A549-CANX-COX4 0 | A549-GM130-SQSTM1 0 | A549-TP53BP1-CLTA 0 | A549-TUBA1B-RELA 0 | HepG2-ACTB-RAB5A 0 | HepG2-CANX-COX4 0 | HepG2-GM130-SQSTM1 0 | HepG2-TP53BP1-CLTA 0 | HepG2-TUBA1B-RELA 0 | WPMY1-ACTB-RAB5A 0 | WPMY1-CANX-COX4 0 | WPMY1-GM130-SQSTM1 0 | WPMY1-TP53BP1-CLTA 0 | WPMY1-TUBA1B-RELA 0
